# Assay results taken from PubChem BioAssay (NCATS).
# Results filed as inconclusive are left out. Where a call stands in place of a potency, no number is given. Unmarked numbers belong to inactive results. Activity calls are given as the source filed them. Calls come from the whole dose curve; as a rule, active = well fitted inhibition curve with a large enough effect; inconclusive = small, poorly fitted or top-dose-only effect; inactive = flat fitted curve, though single readings scatter.
# Assays:
# [1] = target: Glutathione peroxidase 1 (Homo sapiens) (UniProt P07203); assay: Primary qHTS Assay for Inhibitors of Recombinant Selenoprotein Glutathione Peroxidase 1 (GPX1) (AID 1845191)
# Chain of Glutathione peroxidase 1 (Homo sapiens) (P07203 whole entry, looked up): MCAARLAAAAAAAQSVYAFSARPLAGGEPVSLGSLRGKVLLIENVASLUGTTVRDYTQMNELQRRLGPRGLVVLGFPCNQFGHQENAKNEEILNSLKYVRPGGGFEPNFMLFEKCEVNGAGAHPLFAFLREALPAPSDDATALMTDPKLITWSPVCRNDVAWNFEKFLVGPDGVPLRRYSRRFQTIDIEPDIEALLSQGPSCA
# Method in brief: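 Recombinant GPX1 (10 nM final) was preincubated with compound for 30 min at room temperature, then reacted with 1 mM GSH, 0.5 mM CHP, 0.5 mM NADPH and 100 nM glutathione reductase; NADPH fluorescence (340/450 nm) was read at 0 and 15 min.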
# [2] = target: Phospholipid hydroperoxide glutathione peroxidase GPX4 (Homo sapiens) (UniProt P36969); assay: Primary qHTS Assay for Inhibitors of Recombinant Selenoprotein Glutathione Peroxidase 4 (GPX4) (AID 1845192); for activity change, negative = inhibition: series mostly up to about 50 µM
# Chain of Phospholipid hydroperoxide glutathione peroxidase GPX4 (Homo sapiens) (P36969 whole entry, looked up): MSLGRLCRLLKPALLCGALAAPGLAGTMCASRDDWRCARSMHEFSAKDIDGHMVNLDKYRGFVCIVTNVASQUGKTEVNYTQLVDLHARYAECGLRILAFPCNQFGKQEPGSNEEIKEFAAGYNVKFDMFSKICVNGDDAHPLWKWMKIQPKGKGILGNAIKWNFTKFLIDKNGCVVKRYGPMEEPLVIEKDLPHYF
# Method in brief: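 GR-coupled readout: 100 nM GR, 1 mM GSH, 0.5 mM NADPH; NADPH fluorescence (ex 340/em 450 nm) read at t=0 and after 15 min RT. GPX4 200 nM, preincubated 30 min with compound; substrate 0.5 mM CHP.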
# Note: nearly all actives have a fitted effect of over 65% in size.
# Potency is the fitted concentration of half-maximal effect.
compound,measurement,setting,value
CC(C)C[C@H]1C(=O)O[C@H](Cc2ccc(N3CCOCC3)cc2)C(=O)N(C)[C@@H](CC(C)C)C(=O)O[C@H](C)C(=O)N(C)[C@@H](CC(C)C)C(=O)O[C@H](Cc2ccc(N3CCOCC3)cc2)C(=O)N(C)[C@@H](CC(C)C)C(=O)O[C@H](C)C(=O)N1C,Potency,[1],inactive
same,Potency,[2],inactive
CCCCCCCCCCCCCCCC(=O)OCC=C(C)C=CC=C(C)C=CC1=C(C)CCCC1(C)C,Potency,[1],inactive
same,Potency,[2],inactive
Cc1nccn1CCC(C(N)=O)(c1ccccc1)c1ccccc1,Potency,[1],inactive
same,Potency,[2],inactive
CC(=O)c1cc2cccc(OCC(O)CNC(C)C)c2o1 (configuration not stated),Potency,[1],inactive
same,Potency,[2],inactive
CO[C@@H]1[C@@H](O[C@@H]2O[C@H](C)[C@@H](O[C@H]3C[C@@](C)(O)[C@H](O)[C@H](C)O3)[C@H](N(C)C)[C@H]2O)[C@@H](CC=O)C[C@@H](C)[C@@H](O[C@H]2CC[C@H](N(C)C)[C@@H](C)O2)/C=C/C=C/C[C@H](C)OC(=O)C[C@H]1O,Potency,[1],inactive
same,Potency,[2],inactive
C=CCN1CC[C@]23c4c5ccc(O)c4O[C@H]2[C@@H](OCCOCCOCCOCCOCCOCCOCCOC)CC[C@@]3(O)[C@H]1C5,Potency,[1],inactive
same,Potency,[2],inactive
[2H]N[C@@H](Cc1ccccc1)C(=O)N1CCC[C@H]1C(=O)N[C@@H](CCCNC(=N)N)C(=O)N1CCC[C@H]1C(=O)NCC(=O)NCC(=O)NCC(=O)NCC(=O)N[C@@H](CC(N)=O)C(=O)NCC(=O)N[C@@H](CC(=O)O)C(=O)N[C@@H](Cc1ccccc1)C(=O)N[C@@H](CCC(=O)O)C(=O)N[C@@H](CCC(=O)O)C(=O)N[C@H](C(=O)N1CCC[C@H]1C(=O)N[C@@H](CCC(=O)O)C(=O)N[C@@H](CCC(=O)O)C(=O)N[C@@H](Cc1ccc(O)cc1)C(=O)N[C@@H](CC(C)C)C(=O)O)[C@@H](C)CC,outcome,[1],inactive [at 9.52 µM]
same,outcome,[2],inactive [at 9.73 µM]
OCC1OC(c2ccc(Cl)c(Cc3ccc(OC4CCOC4)cc3)c2)C(O)C(O)C1O (configuration not stated),Potency,[1],inactive
same,Potency,[2],inactive
CCCC(=O)Nc1ncnc2c1ncn2C1O[C@@H]2COP(=O)(O)O[C@H]2[C@H]1OC(=O)CCC (some centres not stated),Potency,[1],inactive
same,Potency,[2],inactive
CO[C@@H]1C[C@H](O[C@H]2[C@H](C)[C@H](O[C@@H]3O[C@@H](C)C[C@@H](N(C)C)[C@H]3OC(C)=O)[C@H](C)C[C@]3(CO3)C(=O)[C@H](C)[C@H](OC(C)=O)[C@H](C)[C@H](C)OC(=O)[C@@H]2C)O[C@H](C)[C@H]1OC(C)=O,Potency,[1],inactive
same,Potency,[2],inactive
O=C(O)C(O)C(O)C(=O)O (configuration not stated),Potency,[1],inactive
same,Potency,[2],inactive
C=CC1(C)CC(=O)C2(O)C(C)(O1)C(OC(C)=O)C(OC(=O)CCN(C)C)C1C(C)(C)CCC(O)C12C (configuration not stated),Potency,[1],inactive
same,Potency,[2],inactive
Cc1cc(CC(C)C[Si](C)(O[Si](C)(C)C)O[Si](C)(C)C)c(O)c(-n2nc3ccccc3n2)c1 (configuration not stated),Potency,[1],inactive
same,Potency,[2],inactive
CC(C)=C/C(C)=N\Nc1nncc2ccccc12,Potency,[1],inactive
same,Potency,[2],inactive
CCOc1cc(C(CS(C)(=O)=O)N2C(=O)c3cccc(NC(C)=O)c3C2=O)ccc1OC (configuration not stated),Potency,[1],inactive
same,Potency,[2],inactive
CN(CCCCCCN(C)C(=O)Oc1ccc[n+](C)c1)C(=O)Oc1ccc[n+](C)c1,Potency,[1],inactive
same,Potency,[2],inactive
[2H]C([2H])([2H])C(CCC[C@@H](C)[C@H]1CC[C@H]2/C(=C/C=C3\C[C@@H](O)C[C@H](O)C3=C)CCC[C@]12C)C([2H])([2H])[2H],Potency,[1],inactive
same,Potency,[2],14.1 µM (active)
CCCCCCCCCCCCOC(=O)CS(=O)(=O)O,Potency,[1],inactive
same,Potency,[2],14.1 µM (active)
NS(=O)(=O)c1ccc(-n2nc(C(F)(F)F)cc2-c2ccc(F)cc2)cc1,Potency,[1],inactive
same,Potency,[2],inactive
C=Cc1c(C)c2cc3nc(c(CC(=O)N[C@@H](CC(=O)O)C(=O)O)c4nc(cc5[nH]c(cc1[nH]2)c(C)c5CC)C(C)=C4C(=O)O)[C@@H](CCC(=O)O)[C@@H]3C,Potency,[1],inactive
same,Potency,[2],inactive
CCCC1CC(C(=O)NC(C(C)Cl)C2OC(SC)C(OP(=O)(O)O)C(O)C2O)N(C)C1 (configuration not stated),Potency,[1],inactive
same,Potency,[2],inactive
CC[C@H](C)[C@@H]([C@@H](CC(=O)N1CCC[C@H]1[C@H](OC)[C@@H](C)C(=O)NCCc1ccccc1)OC)N(C)C(=O)[C@@H](NC(=O)[C@H](C(C)C)N(C)C)C(C)C,Potency,[1],inactive
same,Potency,[2],inactive
CCCCCCCCCC(=O)OCCN1CCN(CCCN2c3ccccc3Sc3ccc(C(F)(F)F)cc32)CC1,Potency,[1],inactive
same,Potency,[2],inactive
C[N+]1(C)[C@@H]2CC(OC(=O)C(O)(c3cccs3)c3cccs3)C[C@H]1[C@H]1O[C@@H]12 (some centres not stated),Potency,[1],inactive
same,Potency,[2],inactive
CCCCCCCCCC(=O)OC1(c2ccc(Cl)cc2)CCN(CCCC(=O)c2ccc(F)cc2)CC1,Potency,[1],inactive
same,Potency,[2],inactive
CC(C)OC(=O)CCC/C=C\C[C@@H]1[C@@H](CC[C@@H](O)CCc2ccccc2)[C@H](O)C[C@@H]1O,outcome,[1],inactive [at 9.52 µM]
same,"activity change, negative = inhibition",[2],4.91% [at 9.73 µM]
CCCCCCC(COC(=O)c1cccnc1)(COC(=O)c1cccnc1)COC(=O)c1cccnc1,Potency,[1],inactive
same,Potency,[2],inactive
Cn1cc(OCC(O)CNC(C)(C)C)c2ccccc2c1=O (configuration not stated),Potency,[1],inactive
same,Potency,[2],inactive
OC[C@H]1O[C@@H](OC[C@H]2O[C@@H](O[C@@H]3[C@@H](O)[C@H](O)O[C@H](CO)[C@H]3O)[C@H](O)[C@@H](O[C@@H]3O[C@H](CO)[C@@H](O)[C@H](O)[C@H]3O)[C@@H]2O)[C@H](O)[C@@H](O)[C@@H]1O,Potency,[1],inactive
same,Potency,[2],inactive
C[C@]12C=CC(=O)C=C1CC[C@@H]1[C@@H]2[C@@H](O)C[C@@]2(C)[C@H]1CC[C@]2(O)C(=O)COP(=O)(O)O,outcome,[1],inactive [at 9.52 µM]
same,outcome,[2],inactive [at 9.73 µM]
CC1CCCC(C)N1C(=S)Nc1cccc(C(F)(F)F)c1 (configuration not stated),Potency,[1],22.7 µM (active)
same,Potency,[2],11.2 µM (active)
Cc1cc(O)ccc1C(C)(C)C,Potency,[1],inactive
same,Potency,[2],inactive
CC(C)(C)NCC(O)COc1ccccc1C#N (configuration not stated),Potency,[1],inactive
same,Potency,[2],inactive
CC(C=CC1=C(C)CCCC1(C)C)=CC=CC(C)=CC(=O)Oc1c(C)c(C)c2c(c1C)CC[C@@](C)(CCC[C@H](C)CCC[C@H](C)CCCC(C)C)O2,outcome,[1],inactive [at 4.49 µM]
same,outcome,[2],inactive [at 4.52 µM]
CC(=O)OCC1=C(C(=O)O)N2C(=O)[C@@H](NC(=O)[C@H](N)c3ccccc3)[C@H]2SC1,Potency,[1],10.1 µM (active)
same,Potency,[2],15.8 µM (active)
Cc1ccc(S(=O)(=O)O)cc1,Potency,[1],inactive
same,Potency,[2],inactive
CCC(=O)Oc1ccc2c(c1)CC[C@@H]1[C@H]2CC[C@]2(C)[C@@H](OC(=O)CC)CC[C@@H]12,Potency,[1],inactive
same,Potency,[2],inactive
COc1cc(/C=C\C(=O)N2CCN(CC(=O)N3CCCC3)CC2)cc(OC)c1OC,Potency,[1],inactive
same,Potency,[2],inactive
O=C(O)[C@H]1OC(O)[C@H](O)[C@@H](O)[C@@H]1O (some centres not stated),Potency,[1],inactive
same,Potency,[2],inactive
CO[C@H]1C[C@@H]2CC[C@@H](C)[C@@](O)(O2)C(=O)C(=O)N2CCCC[C@H]2C(=O)O[C@H]([C@H](C)C[C@@H]2CC[C@@H](OCCO)[C@H](OC)C2)CC(=O)[C@H](C)/C=C(/C)[C@@H](O)[C@@H](OC)C(=O)[C@H](C)C[C@H](C)\C=C/C=C\C=C/1C,Potency,[1],inactive
same,Potency,[2],3.98 µM (active)
COc1ccc(CNc2nc(N3CCC[C@H]3CO)ncc2C(=O)NCc2ncccn2)cc1Cl,Potency,[1],inactive
same,Potency,[2],inactive
CN1N=C2CCN(C(=O)[C@H](COCc3ccccc3)NC(=O)C(C)(C)N)C[C@]2(Cc2ccccc2)C1=O,Potency,[1],inactive
same,Potency,[2],inactive
CCCCCCO[C@@H](C)c1cccc(-c2csc(NC(=O)c3cc(Cl)c(/C=C(\C)C(=O)O)c(Cl)c3)n2)c1OC,Potency,[1],inactive
same,Potency,[2],2.51 µM (active)
CCC(=O)O[C@@H]1[C@@H](C)O[C@@H](O[C@H]2[C@H](N(C)C)[C@@H](O)[C@H](O[C@H]3[C@@H](CC=O)C[C@@H](C)[C@@H](OC(C)=O)/C=C/C=C/C[C@@H](C)OC(=O)C[C@@H](OC(=O)CC)[C@@H]3OC)O[C@@H]2C)C[C@]1(C)OC(C)=O,Potency,[1],inactive
same,Potency,[2],inactive
CCCCCCCCCCCCCCCCCCCCCCCCCCCCO,outcome,[1],inactive [at 0.4 µM]
same,outcome,[2],inactive [at 0.409 µM]
CCC(=O)O[C@]1(C(=O)COC(C)=O)CC[C@H]2[C@@H]3CCC4=CC(=O)CC[C@]4(C)[C@H]3[C@@H](O)C[C@@]21C,Potency,[1],inactive
same,Potency,[2],inactive
